26 compounds from PubChem BioAssay (EPA / NIEHS) can be followed below.

Active and inactive are the calls of the source. The calls were made as follows: active = hit-call score of the fitted dose curve at least 0.9, where 1 is the maximum; inactive = score below 0.9.

Read-out in one test: ATP-citrate lyase (ACLY), ACLY (gene 47)
The test can be described thus: LTEA_HepaRG_ACLY: Life Technologies and Expression Analysis (LTEA) Assay for ATP-citrate lyase (ACLY) using HepaRG (AID 2283466). The conditions noted are these: mRNA level, 48 h; actives raise or lower the signal. The gist of the method:
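ACLY expression changes in human HepaRG liver cells are quantified by qRT-PCR after 48 h exposure to test chemicals (maximum 100 uM, half-log steps). Values are fitted in both directions relative to 0.5% DMSO vehicle.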
For `CCOC(=O)c1ccc(O)cc1`, the outcome was inactive.
`CCCN(CCC)c1c([N+](=O)[O-])cc(C(F)(F)F)c(N)c1[N+](=O)[O-]`: the compound was classed as inactive.
On the same count and under the same terms, in the case of `O=C(c1ccccc1)C1CCCCC1` it was “inactive”; in that of `C=CCOC(Cn1ccnc1)c1ccc(Cl)cc1Cl` (stereo not given), “inactive”; in that of `COCCO`, “inactive”.
With `N[C@@H](Cc1cc(I)c(Oc2ccc(O)c(I)c2)c(I)c1)C(=O)O`, the compound was classed as inactive.
Consider `COc1c(Cl)ccc(Cl)c1C(=O)O`, for which the outcome was inactive.
On to `CCC(C)OC(=O)N1CCCCC1CCO` (stereo not given), for which the compound was classed as inactive.
`CC(C)(C)[C@@H](O)[C@@H](Cc1ccc(Cl)cc1)n1cncn1`: the AC50 is 50 µM (active).
`O=C(O)C1(C(=O)Nc2ccc(Cl)cc2Cl)CC1`: the compound was classed as inactive.
On to `OB(O)O`, for which the outcome was inactive.
`CC(=O)[C@H]1CC[C@H]2[C@@H]3CCC4=CC(=O)CC[C@]4(C)[C@H]3CC[C@]12C`: the AC50 is 83.2 µM (active).
Take `CCCCC(CC)CN1C(=O)C2C3C=CC(C3)C2C1=O` (stereo not given): the AC50 is 73 µM (active).
Consider `CCN(Cc1c(F)cccc1Cl)c1c([N+](=O)[O-])cc(C(F)(F)F)cc1[N+](=O)[O-]`, for which the compound was called inactive.
Same read-out and setting: the entry for `C[C@]12C[C@H](O)[C@H]3[C@@H](CCC4=CC(=O)CC[C@@]43C)[C@@H]1CC[C@@H]2C(=O)CO` is “inactive”.
With `C#CCOC(=O)[C@@H](C)Oc1ccc(Oc2ncc(Cl)cc2F)cc1`, the compound was called inactive.
For the compound `Cc1nn(C)c(Oc2ccccc2)c1C=NOCc1ccc(C(=O)OC(C)(C)C)cc1`, the AC50 was 1.11 µM (active).
Take `CCOC(=O)C(C)Oc1ccc(Oc2nc3ccc(Cl)cc3o2)cc1` (stereo not given): the outcome was inactive.
As for `CCOC(=O)COc1cc(-n2ncc(C(F)(F)F)c(C)c2=O)c(F)cc1Cl`, the result was inactive.
For `Oc1ccc(C(c2ccc(O)cc2)C(Cl)(Cl)Cl)cc1`, the AC50 was 78.5 µM (active).
With `c1ccc(Nc2ccccc2)cc1`, the call was inactive.
On to `CCCOC(=O)c1ccc(C(=O)OCCC)nc1`, for which the compound was called inactive.
Turning to `CCCCC(CC)COC(=O)c1ccccc1C(=O)O` (stereo not given), the compound was classed as inactive.
For `CCSC(=O)N(CC(C)C)CC(C)C`, the compound was called inactive.
Still for that read-out and setting: in the case of `CCCCOC(=O)C(C)Oc1ccc(Oc2ccc(C(F)(F)F)cn2)cc1` (stereo not given) it was “inactive”.
In the case of `CCOC(=O)C(C)Oc1ccc(Oc2cnc3cc(Cl)ccc3n2)cc1` (stereo not given), the compound was called inactive.

Read-out in the next test: Peroxisomal acyl-coenzyme A oxidase 1 (ACOX1) gene, ACOX1 (gene 51)
The test is described as follows: LTEA_HepaRG_ACOX1: Life Technologies and Expression Analysis (LTEA) Assay for Peroxisomal acyl-coenzyme A oxidase 1 (ACOX1) gene using HepaRG (AID 2283467). The note with it: mRNA level, 48 h; actives raise or lower the signal. The gist of the method:
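Human HepaRG hepatic cultures, 48 h treatment with test chemicals up to 100 uM. ACOX1 expression read by qRT-PCR relative to 0.5% DMSO vehicle.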
For the compound `CCCN(CCC)c1c([N+](=O)[O-])cc(C(F)(F)F)c(N)c1[N+](=O)[O-]`, the outcome was inactive.
In the case of `COCCO`, the result was inactive.
Consider `O=C(O)C1(C(=O)Nc2ccc(Cl)cc2Cl)CC1`, for which the AC50 is 81.2 µM (active).
On the same count and under the same terms, the figure for `Oc1ccc(C(c2ccc(O)cc2)C(Cl)(Cl)Cl)cc1` is 85.5 µM (active).
